A selection: hits, their analogues and other compounds. The true share with any hit is near 1.2%.
RGS4 inhibitor – blocks human RGS4-accelerated GTP hydrolysis; Potency, µM (titrated, usually from 114 µM), for inactives: top-dose activity change, negative = inhibition, actives largely listed as inhibitors; Transcreener GDP fluorescence polarization, RGS4-accelerated GTP hydrolysis; AID 504845; hit rate 0.039% among 390,000; P49798; note: potency is the fitted concentration of half-maximal effect; nearly all actives have a fitted effect of over 75% in size
Target sequence (P49798 whole entry, looked up): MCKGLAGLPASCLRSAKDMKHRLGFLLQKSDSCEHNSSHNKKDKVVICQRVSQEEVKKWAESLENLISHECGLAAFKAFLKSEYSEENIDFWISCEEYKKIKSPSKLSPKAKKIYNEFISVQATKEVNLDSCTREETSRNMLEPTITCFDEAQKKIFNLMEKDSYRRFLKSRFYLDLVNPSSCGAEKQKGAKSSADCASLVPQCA
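MLSMR compounds (23 nl, pin-transferred) preincubated 10 min at room temperature with a 500nM (2x) first reagent, then RGS4 at 900nM (2x) plus Transcreener GDP mix added; fluorescence polarization (620/688 nm) read before and after 90 min at 30 °C.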
KCNH2 WT inh – inhibitors of human wildtype KCNH2 potassium channel. U2OS, BacMam KCNH2, thallium flux FluxOr; active compounds read low. hit rate 0.37% among 340,000. AID 720551. activity change, % at 1.84 µM;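 active = maximum activity change below -70%; inconclusive = maximum activity change between -70% and -50%; inactive = maximum activity change above -50%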
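U2OS cells transduced with wild-type KCNH2 virus are loaded with FluxOr dye for 45 min, and thallium flux is measured in kinetic reads before and after stimulation buffer. Rate constants are normalized to DMSO controls.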
KAT2A inh – GCN5L2 (KAT2A) acetyltransferase inhibition; Q92830; AID 504327; Potency, µM (highest dose often 58.9 µM), for the others: top-dose activity change, negative = inhibition, most hits filed as inhibitors; GCN5L2 HAT assay, ThioGlo1 CoA-SH fluorescence; hit rate 0.21% among 390,000; note: potency is the fitted concentration of half-maximal effect
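Enzyme at 20nM final was mixed with library compounds for 15 min at room temperature. Peptide H3(1-25) at 75uM, acetyl-CoA at 70uM and ThioGlo1 at 50uM were then added. Plates were read immediately and after 20 min (Ex340nm/Em540nm).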
Pin1 inh – inhibitors of human Pin1 | Potency, µM (titrated, usually from 115 µM), inactives show at the highest dose activity, negative = inhibition, usual class: inhibitors | Pin1 FP peptide displacement, HiFluor488, 10 min | hit rate 0.009% among 390,000; active = well fitted inhibition curve with a large enough effect in the polarisation, with a control signal flat, not every such curve was filed as active; inconclusive = small, poorly fitted or top-dose-only effect, or effect the other way, or a change in a side signal; inactive = no such curve, though single readings can be large or run the other way; the % refers to the polarisation; note: potency is the fitted concentration of half-maximal effect
Target sequence (Q13526 whole entry, looked up): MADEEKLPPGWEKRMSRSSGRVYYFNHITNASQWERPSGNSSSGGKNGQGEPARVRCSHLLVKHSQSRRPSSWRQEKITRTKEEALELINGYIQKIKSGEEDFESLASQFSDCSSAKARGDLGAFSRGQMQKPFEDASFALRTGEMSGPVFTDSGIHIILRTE
KCNH2 3.1 inh – inhibitors of human KCNH2 3.1 potassium channel isoform | activity change, % (tested at about 1.8 µM) | U2OS KCNH2 3.1, thallium flux FluxOr; active compounds read low | AID 720553 | hit rate 0.95% among 340,000;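 active = maximum activity change below -70%; inconclusive = maximum activity change from -70% to -50%; inactive = maximum activity change above -50%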;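 note: thallium influx rate constant from kinetic fluorescence after stimulation buffer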
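Measured as rate of thallium-driven FluxOr signal in transduced U2OS cells carrying the 3.1 channel, read kinetically for 2 min upon stimulation; values are rate constants scaled to DMSO control wells.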
Tb PGK inh – blocks T. brucei phosphoglycerate kinase | P07378 | PGK/GAPDH coupled, Kinase-Glo luminescence, 60 min | Potency, µM (doses to about 57.5 µM), for inactives: at the highest dose activity change, negative = inhibition, actives largely listed as inhibitors | hit rate 0.043% among 380,000 | AID 602233; note: potency is the fitted concentration of half-maximal effect; nearly all actives have a fitted effect of over 60% in size
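Recombinant glycosomal PGK reaction used 1,3-bisphosphoglycerate generated in-well by GAPDH (100nM final) in 100mM TEA pH 7.6, 5mM MgCl2, 0.01% Tween-20. After 60 minutes at room temperature, ATP was read by Kinase-Glo Plus luminescence end-point.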
Active calls of the source: *; i = inactive; ? = inconclusive; / = no result shown; [ ] = dose if it differs, or a comment. Unless noted, calls come from the whole dose curve; as a rule, active = well fitted curve in the direction sought with a large enough effect; inconclusive = small, poorly fitted or top-dose-only effect, or another doubt; inactive = no such curve, though single readings can be large; an effect the other way counts as inactive or inconclusive. % is set by controls: 0 for no effect and ±100 for the full control effect.

SMILES	RGS4 inhibitor	KCNH2 WT inh	KAT2A inh	Pin1 inh	KCNH2 3.1 inh	Tb PGK inh
CCN1CCC(NC(=O)Nc2ccc(F)cc2F)CC1	-3%	-4	-4%	-3%	-86*	-4%
CN1CCN(c2ccc(NC(=O)COc3ccccc3)cc2Cl)CC1	-25%	22	17%	-4%	-33	i
O=C(Nc1ccc(CN2CCOCC2)cc1)c1ccc(-c2ccc(Br)cc2)o1	-22%	12	-7%	36%	-103*	/
CCc1ccc(NC(=O)CSc2nc(C)c(C(=O)Nc3ccccc3)c(-c3ccc(OC)c(OC)c3)c2C#N)cc1	-13%	/	-20%	?	/	-5%
COc1ccc(NS(=O)(=O)c2c(C(=O)N3CCCCCC3)c(C)n(C)c2C)cc1	27%[11.4 µM]	9	1%	-9%	-74*	-8%
O=C(Nc1ccccc1N1CCN(C(=O)c2ccc(Cl)cc2)CC1)c1cccc([N+](=O)[O-])c1	-25%	-123*	0%	-9%	-102*	-10%
CSCC[C@H](NC(=O)[C@H](CC(C)C)NC(=O)CCNC(=O)[C@@H](NC(=O)[C@H](Cc1ccccc1)NC(=O)[C@H](CO)NC(=O)[C@@H](N)CC(=O)O)C(C)C)C(N)=O	/	/	13%	/	/	/
COC(=O)c1c(NC(=O)c2ccccc2N(C)S(=O)(=O)c2ccccc2)sc2c1CCCC2	1%	-12	-3%	12%	-5	-11%
CC[n+]1c(/C=C2\C=C(C)CC(C)(C)C2)sc2ccccc21	?	5	-20%	4%	-24	i
CCCCN(C)CCNC(=O)C1CCN(c2nc3ccc(CC)cc3s2)CC1	1%	/	2%	3%	/	/
Cn1cnnc1SCC(=O)Nc1sc2c(c1C(N)=O)CCC2	?	-284*	?	?	-22	-12%[11.5 µM]
CCOC(=O)C1(CCOc2ccccc2)CCN(Cc2cccc(-n3cccn3)c2)CC1	-24%[56.9 µM]	/	-6%	?	-98*	13%
c1ccc2[nH]c(NCc3ccc4c(c3)OCO4)nc2c1	4%	-126*	-4%	-6%	-11	i
CCOc1cccc(N2CCN(CCNC(=O)Nc3ccc(C)cc3)CC2)c1C	4%	6	-1%	0%	-93*	i
CN1CCN(C2=C(Cl)C(=O)c3ccccc3C2=O)CC1	?	12	/	67µM*	13	?
COC(=O)CNC(=O)CNC(=O)Nc1ccccc1Cl	-24%	-12	-5%	-2%	-77*	4%
CC(C(=O)O)N1C(=O)/C(=C/C=C/c2ccco2)SC1=S (configuration not stated)	?	-9	7.9µM*	/	12	7.9µM*
O=C(Nc1ccc(Br)cc1)c1cccc(S(=O)(=O)Nc2ccccn2)c1	-3%	-191*	-2%	6%	/	2%
Cc1cccc(N2CCN(C(=O)c3c(C)oc4nc(C)nc(N5CCCC5)c34)CC2C)c1 (configuration not stated)	7%	/	-12%	-3%	/	2%
O=S(=O)(c1ccc2c(c1)OCCO2)N1CCN(S(=O)(=O)c2c(F)ccc(O)c2F)CC1	/	/	/	27%	/	/
Cc1ccc(-c2cc(C(=O)Nc3cnn(C45CC6CC(CC(C6)C4)C5)c3)no2)cc1	-10%	-11	2%	-1%	-32	-7%
Cc1ccc(C(CC(=O)N2CCCCC2)c2ccccc2)c(O)c1C (configuration not stated)	1%	4	-19%	8%	-24	-3%
COC(=O)CN1C(=O)CSc2ccc(S(=O)(=O)Nc3ccc(F)c(Cl)c3)cc21	-2%	/	2%	-3%	/	-4%
CC1CCN(S(=O)(=O)c2ccc(C(=O)NC3CCS(=O)(=O)C3)cc2)CC1 (configuration not stated)	13%	-3	-4%	-2%	-79*	9%
O=C(O)/C=C/c1cc(F)c(S(=O)(=O)N2CCN(S(=O)(=O)c3ccc4c(c3)OCCO4)CC2)cc1F	/	/	/	3%	/	/
SMILES	RGS4 inhibitor	KCNH2 WT inh	KAT2A inh	Pin1 inh	KCNH2 3.1 inh	Tb PGK inh
Cc1ccc(C(=O)NC2CCS(=O)(=O)C2)cc1S(=O)(=O)N1CCCCCC1 (configuration not stated)	-21%	14	0%	-7%	-114*	-5%
CC1=C(C(=O)Nc2cccnc2)C(c2ccccn2)n2nnnc2N1 (configuration not stated)	15%	1	7.1µM*	6%	/	6%
CCOc1ccccc1NC(=O)Cn1c(=O)n(-c2ccc(C)cc2)c(=O)c2c1cnn2C	13%	/	0%	0%	/	-7%
Cc1ccccc1NCC(=O)N=Nc1c(O)[nH]c2ccc([N+](=O)[O-])cc12	-21%[56.9 µM]	2	-2%	?	15	-2%
CCn1nnnc1-c1ccc(OC)c(S(=O)(=O)Nc2ccccc2OC)c1	/	-78*	/	/	-2	0%
CC(C)Sc1nc2ccccc2[nH]1	-4%	12	-11%	7%	-110*	-10%
COc1ccc(C(=O)N/N=C/c2ccc(OC)c(OS(=O)(=O)c3ccccc3)c2)cc1	-4%	-151*	-1%	?	-195*	-5%
COc1cc(CN2CCC(n3nccc3NC(=O)CCCc3ccccc3)CC2)ccc1F	-10%	-35	-5%	0%	-96*	i
CCc1c(C)c2cc3c(c(C)c2oc1=O)OCN(CCc1ccccc1F)C3	-31%	/	?	?	/	-3%
COc1cccc(C2=CC(=O)C[C@H](c3ccc(Cl)cc3)C2)c1OC	-6%	1	-8%	4%	-129*	-13%
O=C(Nc1cnn(C23CC4CC(CC(C4)C2)C3)c1)c1cc(-c2ccccc2)on1	-10%	-11	-6%	-12%	-75*	/
COc1ccc(Oc2ncc3nc(-c4cc(F)cc(F)c4)c(=O)n(C[C@H]4CCCO4)c3n2)cc1	/	/	-17%	/	/	/
Cc1cc(S(=O)(=O)C(CNC(=O)COc2ccccc2)c2cccs2)ccc1F (configuration not stated)	-23%	/	8%	-5%	/	-1%
Cc1cccc(Nc2nc(N)nc(CN3CCN(Cc4ccc5c(c4)OCO5)CC3)n2)c1	22%	-26	-3%	4%	-110*	-5%
COc1ccccc1Nc1nc(N)nc(CN2CC(C)CC(C)C2)n1 (configuration not stated)	-28%	-12	-3%	-4%	12	0%
O=C(c1ccc(-c2ccc([N+](=O)[O-])cc2)o1)N1CCCCC1	-53%	5	-2%	-2%	6	-5%
C[C@H](NC(=O)Cc1cc(F)cc(F)c1)C(=O)N[C@@H](C(=O)OC(C)(C)C)c1ccccc1	/	/	37%	/	/	/
CCOc1ccc(NCc2cccn2-c2nnc(N3CCC(C(=O)NCCCN4CCCCC4C)CC3)s2)cc1 (configuration not stated)	-4%	16	-2%	21%	-21	9%
